# hgDAF12 agonist: H. glycines DAF-12 receptor agonists, primary screen, cell-based, luminescence, HEK293, GAL4 fusion, UAS-luciferase | HEK293 GAL4-hgDAF12 UAS-luciferase reporter, agonist luminescence; normalized to butyrate control | AID 687014, 2013 | 370,000 compounds, 1.8% hits | Nuclear hormone receptor DAF-12 (Heterodera glycines), GAL4 fusion | activation, % at 6.8 µM;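 active means activation above a cutoff set at the mean of all screened compounds plus 3 SD, cut at about 10% in these data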;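 further: 0% = DMSO wells and 100% = sodium butyrate wells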
# hcDAF12 agonist: H. contortus DAF-12 nuclear receptor activators, primary screen, cell-based, luminescence, HEK293, lit1-tk-luc reporter | 370,000 compounds, 1.4% hits | HEK293 hcDAF-12 lit1-tk-luc reporter; 0% DMSO, 100% Δ7-dafachronic acid | activation, % at 6.8 µM | AID 652067, 2013;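 active means activation above the mean of all tested compounds plus 3 SD, cut at about 5.5% in these data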;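 further: 100% = response to 3 µM Δ7-dafachronic acid high control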
# DAX1 inh-1: DAX1 (NR0B1) inhibitors on StAR promoter, primary screen, cell-based, luminescence, SF-1 (NR5A1), full-length DAX-1; HEK293T StAR-luciferase reporter, SF-1/DAX-1 repression relief; inhibition, % at 6.8 µM; 370,000 compounds, 1.1% hits;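 active means inhibition above the mean over all tested compounds plus 3 SD, cut at about 3.6% in these data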;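 further: 0% = DAX-1 cells with DMSO and 100% = cells lacking DAX-1 with DMSO; higher inhibition means more luminescence from relief of DAX-1 repression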
# ssDAF-12 act: S. stercoralis DAF-12 nuclear receptor activators, primary screen, cell-based, luminescence, HEK293, GRIP1 co-expression, lit1-tk-luc. Nuclear hormone receptor DAF-12 (Strongyloides stercoralis). HEK293 ssDAF-12/GRIP1 lit1-tk-luc reporter; % of 3 µM dafachronic acid response. activation, % at 6.8 µM. 370,000 compounds, 1% hits. AID 652126, 2013;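 active means activation above the mean over all tested compounds plus 3 SD, cut at about 0.9% in these data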;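 further: 0% = DMSO-only wells and 100% = 3 µM delta7-dafachronic acid wells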
# DAX1 inh-2: DAX1 (NR0B1) inhibitors, primary screen, cell-based, HEK293, Gal4-DAX1, luciferase luminescence; AID 504766, 2011; inhibition, % at 6.75 µM; HEK293 Gal4-DAX1 luciferase reporter; Nuclear receptor subfamily 0 group B member 1 (Homo sapiens), P51843; 340,000 compounds, 0.99% hits;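 active means inhibition above the mean over all tested compounds plus 3 SD, cut at about 4.2% in these data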;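 further: 0% = DAX1-transfected cells with DMSO and 100% = empty-vector control cells with DMSO; inhibition shows as a rise in luminescence from relieved DAX1 repression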
# Target sequence (P51843 207-470 limits assumed): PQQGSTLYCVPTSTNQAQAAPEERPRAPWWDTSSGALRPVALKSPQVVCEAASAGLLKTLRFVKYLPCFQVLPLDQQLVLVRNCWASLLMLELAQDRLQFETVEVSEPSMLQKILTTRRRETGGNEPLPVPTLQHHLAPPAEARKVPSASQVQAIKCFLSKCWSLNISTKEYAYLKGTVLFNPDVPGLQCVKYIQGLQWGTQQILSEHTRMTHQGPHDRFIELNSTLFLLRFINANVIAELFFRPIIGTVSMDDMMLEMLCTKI
# SMARCA2 activ: SMARCA2 (BRM) function activators, primary screen, cell-based, luminescence, high throughput; MG213 cells, MMTV-luciferase reporter, dexamethasone, overnight; activation, % at 9.1 µM; 370,000 compounds, 1% hits; in the data active means activation above about 7.8%;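 further: 0% = vehicle wells and 100% = reference activator wells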
# LXRb hcDAF ctr: LXR agonists, Gal4 luciferase reporter, confirmation, counter-screen for hcDAF-12 agonist project, cell-based, luminescence, HEK293, H. contortus campaign; HEK293 Gal4-LXR tk-luc reporter, 24 h; normalized: DMSO 0%, positive control 100%; shares compounds with hcDAF12 agonist; 3,400 tested, under 10 active; AID 743027, 2013; activation, % at 6.8 µM;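 active means mean percent activation of the reporter above a cutoff set as the average over tested compounds plus their standard deviation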
# Target sequence (P55055 whole entry, looked up, the tested form may be a part): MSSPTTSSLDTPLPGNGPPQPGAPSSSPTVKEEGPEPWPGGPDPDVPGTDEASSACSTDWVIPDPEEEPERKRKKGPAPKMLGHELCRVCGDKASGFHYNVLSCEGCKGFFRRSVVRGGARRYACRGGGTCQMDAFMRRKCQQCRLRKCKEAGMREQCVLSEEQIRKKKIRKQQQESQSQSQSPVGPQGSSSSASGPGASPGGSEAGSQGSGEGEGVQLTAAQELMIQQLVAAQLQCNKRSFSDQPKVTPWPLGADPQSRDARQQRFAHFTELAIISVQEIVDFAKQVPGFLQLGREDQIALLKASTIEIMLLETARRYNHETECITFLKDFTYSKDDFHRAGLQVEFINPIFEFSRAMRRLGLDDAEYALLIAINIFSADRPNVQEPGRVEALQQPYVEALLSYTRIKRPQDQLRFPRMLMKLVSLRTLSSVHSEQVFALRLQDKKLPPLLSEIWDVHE
# hcDAF12 conf: H. contortus DAF-12 receptor agonists, confirmation, cell-based, luminescence, HEK293, lit1-tk-luc, triplicate; activation, % at 6.8 µM; 3,400 compounds, 61% hits; HEK293 hcDAF-12 lit1-tk-luc reporter; % of Δ7-dafachronic acid response; shares compounds with hcDAF12 agonist;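 active means mean activation across triplicate tests above the threshold derived from the earlier primary screen, cut at about 5.5% in these data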;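 further: 0% = DMSO only wells and 100% = 3 µM Δ7-dafachronic acid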
# hgDAF12 conf: H. glycines DAF-12 receptor agonists, confirmation, cell-based, luminescence, HEK293, GAL4-LBD fusion. shares compounds with hgDAF12 agonist. activation, % at 6.8 µM. 3,300 compounds, 80% hits. HEK293 GAL4-hgDAF12 luciferase reporter, agonist mode; percent of butyrate response;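 active means mean activation over triplicate wells above the hit cutoff derived from the earlier primary screen, cut at about 11% in these data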;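 further: 0% = DMSO low control and 100% = 2 mM sodium butyrate high control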
# LXR ag 2: LXR agonists, Gal4 luciferase reporter, confirmation, counter-screen for hgDAF-12 agonist project, cell-based, luminescence, HEK293, H. glycines campaign; shares compounds with hgDAF12 agonist; 24 h; activation, % at 6.8 µM; 3,300 tested, under 10 active;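 active means mean activation of the triplicate above a set limit carried over from the primary screen, none filed active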
# Starred values were filed as active, the others as inactive; . = no result given. Most compounds without a hit are left out; they make up all but 4.8% or so of the library.
SMILES,hgDAF12 agonist,hcDAF12 agonist,DAX1 inh-1,ssDAF-12 act,DAX1 inh-2,SMARCA2 activ,LXRb hcDAF ctr,hcDAF12 conf,hgDAF12 conf,LXR ag 2
CCCCNS(=O)(=O)/C=C/c1ccccc1CNC(=O)OC(C)(C)C,-0.2,-2.9,-1.0,-1.5,.,0.0,.,.,.,.
Cc1ccccc1NC(=O)Cn1nnc(-c2ccncc2)n1,1.9,-1.5,-0.2,-0.1,.,-4.1,.,.,.,.
O=C(Nc1ccccn1)c1ccc2ccccc2n1,16.7*,19.1*,3.6,3.7*,1.2,-0.4,2.2,21.8*,18.4*,0.9
COC(=O)CC(=O)CC(NS(=O)(=O)c1ccc(C)cc1)c1ccccc1 (stereo unspecified),1.0,-1.5,0.0,-1.2,.,1.7,.,.,.,.
COC(=O)CSc1nc2cc(OC)ccc2cc1C#N,15.2*,8.2*,3.8*,-0.4,4.3*,3.8,1.5,7.8*,23.1*,0.9
CCOC(=O)/C(=N\Nc1ncnc2ccccc12)c1ccc(C)cc1,20.7*,18.5*,2.2,2.5*,-0.5,5.5,1.8,18.9*,19.7*,1.2
CCCOc1ccc(-c2nc(OC)c3ccccc3n2)cc1,17.4*,15.9*,4.1*,2.6*,1.4,6.2,-0.2,3.9,3.5,0.1
O=C(Nc1ccc(F)cc1)OC1CC2CC1[C@H]1CCCCN1[C@H]2Cc1ccccc1 (stereo partly specified),2.2,3.2,0.0,-0.3,.,-2.4,.,.,.,.
COc1ccccc1NCc1nc2ccccc2n1C,15.7*,10.7*,.,1.3*,.,.,0.8,8.7*,17.5*,0.7
Cc1nc(-c2coc3cc(O)c(C)cc3c2=O)cs1,13.5*,10.0*,2.4,0.7,-2.3,3.7,1.6,10.0*,15.3*,0.9
Cc1c(C(=O)N/N=C/c2ccoc2)cccc1[N+](=O)[O-],0.9,0.3,0.1,-1.0,1.0,2.8,.,.,.,.
Clc1ccc(/C=N/Nc2ncnc3ccccc23)cc1Cl,16.2*,10.1*,3.4,1.1*,11.5*,4.4,0.8,7.0*,19.8*,0.8
COCCCNC(=O)C[C@@H]1C(=O)N(CCc2ccc(Cl)cc2)C2=CCCCC[C@]21C(=O)OC,-1.2,-2.7,-2.0,-0.9,.,-0.4,.,.,.,.
Cc1ccc(Cl)cc1NC(=O)OCCN(C)C(=O)Nc1cc(Cl)ccc1C,-2.4,-2.6,-0.8,-1.1,.,-6.2,.,.,.,.
CCN(CC)CCNC(=O)/C(=C/c1cn(CC)c2ccccc12)NC(=O)c1cc(OC)c(OC)c(OC)c1,-1.0,-0.7,0.1,-1.1,-0.9,-3.1,.,.,.,.
CCC[C@H]1[C@@H](OC(=O)NCc2ccc(C)cc2)CC[C@@]23CCCN2C(=O)CCC[C@@H]13,2.9,-0.7,.,-2.1,.,.,.,.,.,.
O=C(c1ccc(CS(=O)c2ccccc2Cl)o1)N1CCCCCC1 (stereo unspecified),4.2,-0.8,-2.0,-1.1,1.1,2.2,.,.,.,.
Fc1ccccc1N1CCN(c2cnc3ccccc3n2)CC1,19.1*,6.6*,2.8,0.6,-0.8,5.6,1.4,4.7,17.1*,0.8
COC(=O)c1ccc(N=NNc2cccc(Br)c2)cc1,15.4*,7.9*,3.1,0.4,0.5,0.5,1.0,7.1*,15.7*,0.3
Cc1ccc(-c2nnc(NC3CCCC3)s2)cc1,15.2*,9.2*,2.2,0.0,3.6,3.9,0.9,3.0,18.6*,0.9
CCOC(=O)CCCNC(=O)OCCCN1CCC2(CCC(c3ccccc3)CC2)C1=O (stereo unspecified),-3.9,-4.6,-2.8,-1.5,.,-3.3,.,.,.,.
Cc1ccnc(NC(=O)c2cc3cc(F)ccc3s2)c1,21.9*,9.9*,3.3,2.4*,2.4,5.7,1.6,8.4*,19.2*,1.1
COc1ccc(NC(=O)c2cccs2)c([N+](=O)[O-])c1,7.8,2.8,0.6,-0.9,0.6,4.0,.,.,.,.
O=C(/C=C/Nc1ccc(F)c(F)c1)c1cccs1,14.6*,15.6*,3.3,0.9,4.1,3.8,2.4,14.9*,23.0*,0.9
O=C(C(=O)N1CCN(C(=O)c2ccccc2C(F)(F)F)CC1)c1cccc(C(F)(F)F)c1,-2.1,-1.0,-0.2,-0.5,.,-3.0,.,.,.,.
SMILES,hgDAF12 agonist,hcDAF12 agonist,DAX1 inh-1,ssDAF-12 act,DAX1 inh-2,SMARCA2 activ,LXRb hcDAF ctr,hcDAF12 conf,hgDAF12 conf,LXR ag 2
O=C(Nc1cc2ccccc2oc1=O)c1ccccc1,14.7*,11.4*,1.9,0.5,.,2.5,0.8,9.2*,4.6,0.6
Cc1csc(NC(=O)c2cnc3ccccc3n2)n1,15.8*,15.1*,2.3,2.1*,-1.5,6.3,1.3,13.9*,18.2*,0.9
CCOC(=O)Cn1cc(CN2C(C(=O)OC)CN(CCO)CCS2(=O)=O)nn1 (stereo unspecified),1.1,4.2,0.3,-0.5,.,-0.1,.,.,.,.
O=C(N/N=C/c1cccs1)c1n[nH]c2c1CCC2,14.0*,7.1*,0.9,1.8*,1.5,3.4,1.4,2.8,14.5*,0.8
O=C(Nc1nccs1)c1ccc2ccccc2n1,18.1*,18.3*,1.6,3.6*,1.4,2.3,1.6,15.8*,22.7*,1.0
COc1cc(NC(=O)C/C(C)=N/NC(=O)c2cccs2)c(OC)cc1Cl,14.9*,7.9*,4.0*,0.5,1.9,1.8,-0.2,4.5,6.1,0.3
Cc1c(C(C)(C)C)sc(=NC(=O)c2ccccc2O)n1C,14.2*,6.9*,1.4,0.1,2.2,6.2,1.9,14.1*,15.5*,0.9
